In ChEMBL document CHEMBL1157539, “Thousands of chemical starting points for antimalarial lead identification” (Nature, 2010):

System: Plasmodium falciparum
Assay: GSK_TCMDC: Inhibition of Plasmodium falciparum Dd2 in whole red blood cells, using parasite LDH activity as an index of growth. Test compounds present at 2uM
Assay type: functional

SMILES	Inhibition [%]
CCN(CC)CCCNc1c2ccccc2nc2ccccc12.Cl	0
Cc1ccc(Cn2ncc(NC3CCNCC3)c(Cl)c2=O)cc1NC(=O)Nc1ccc(-c2ccccc2)cc1.O=C(O)C(F)(F)F	61
CC(C)NCc1ccc(-c2ccc(NC(=O)c3cccc(C#N)c3)cc2)cc1.O=C(O)C(F)(F)F	77
Cc1ccccc1N1CCN(c2ccc(C(=O)Nc3ccccc3)cn2)CC1.O=C(O)C(F)(F)F	69
Cc1cc(C2CCN(CCCCNC(=O)c3ccc(NC(=O)c4ccc(Cl)cc4)cc3)CC2)c(C)cc1OCc1nccn1C.Cl	98
N#Cc1cccc(CN(Cc2ccc(Cl)c(Cl)c2)S(=O)(=O)c2cccc([N+](=O)[O-])c2)c1	73
CCN(CCCN1CCCCC1)c1cc(C)nc(Nc2cc(Cl)cc(Cl)c2)n1.O=C(O)C(F)(F)F	99
Cc1noc(C)c1-c1cccc(CNCc2cccc(-c3cccc(-c4nc5cccc(C)c5[nH]4)c3)c2)c1.O=C(O)C(F)(F)F	66
CN(c1ccc2c(c1)nc(NCc1ccc(F)cc1)n2C)c1ccnc(Nc2ccc(CS(C)(=O)=O)cc2)n1.Cl	79
CNC(=O)/C=C/c1cc(NC(=O)Nc2ccnc3c(Br)cccc23)ccc1OC	68
Cc1cccc2nc(-c3ccc(-c4ccc(NC(=O)Nc5cccc(C#N)c5)cc4)cc3)[nH]c12	100
COc1ccc(CNC2CCN(C)CC2)cc1-c1ccc(S(=O)(=O)NC2CCC2)c(F)c1.O=C(O)C(F)(F)F	97
COc1cc(NC(=O)N2CCc3cc(OC)c(OCCN4CCCCC4)cc32)cc(C(F)(F)F)c1.O=C(O)C(=O)O	10
